From PubChem BioAssay AID778 (Sanford-Burnham Center for Chemical Genomics, 2007)
Hit rate of the full screen: of about 96,000 compounds, about 20,000 (21%) were called active.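 How the source made its calls: active means CYP2C19 inhibition above a set limit at 5 µM in the primary screen (cut at about 50% in these data); inactive means the rest.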 Not all results are given here.

Target: Cytochrome P450 2C19 (Homo sapiens) (UniProt P33261)
Test: blockers of cytochrome P450 2C19 activity – biochemical, luminescence, ADME assay, primary screen (AID 778);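 further: plate controls were negative control wells for no effect and 2.5 mM tranylcypromine positive control for full effect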
Settings: CYP2C19 Supersomes, luciferin-H EGE luminescence, 30 min; at 5 µM; hits give high values

Sequence of Cytochrome P450 2C19 (Homo sapiens) (P33261 whole entry, looked up): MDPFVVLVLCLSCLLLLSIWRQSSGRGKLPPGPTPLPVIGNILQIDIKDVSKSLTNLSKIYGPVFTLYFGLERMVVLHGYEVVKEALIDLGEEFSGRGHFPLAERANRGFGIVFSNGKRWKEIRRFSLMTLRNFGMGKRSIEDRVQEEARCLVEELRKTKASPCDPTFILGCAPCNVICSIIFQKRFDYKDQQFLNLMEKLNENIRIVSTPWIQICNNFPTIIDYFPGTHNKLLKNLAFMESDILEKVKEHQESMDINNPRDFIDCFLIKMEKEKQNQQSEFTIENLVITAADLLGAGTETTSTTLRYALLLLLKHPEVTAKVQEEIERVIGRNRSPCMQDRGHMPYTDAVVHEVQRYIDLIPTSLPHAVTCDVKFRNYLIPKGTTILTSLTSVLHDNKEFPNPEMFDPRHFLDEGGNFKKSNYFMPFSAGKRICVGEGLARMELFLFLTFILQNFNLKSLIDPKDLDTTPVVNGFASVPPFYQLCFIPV

| SMILES | inhibition |
| --- | --- |
| O=C(Nc1ccccc1N1CCCCC1)c1ccc2nccnc2c1 | 6.8% (inactive) |
| C/C(=N\NS(=O)(=O)c1cccc([N+](=O)[O-])c1)c1cc2ccccc2o1 | 8.6% (inactive) |
| CCCCNCc1ccc(SC)cc1 | 69.4% (active) |
| CCCOc1ccc(C2c3c(oc4cc(C)c(C)cc4c3=O)C(=O)N2CCCN2CCOCC2)cc1 (stereo not given) | 69.9% (active) |
| O=C(Nc1cccc(OCC(=O)N2CCOCC2)c1)C1CCCCC1 | -9.5% (inactive) |
| Cc1cccc(NC(=O)c2sc3nc4c(c(-c5ccco5)c3c2N)CCC4)c1 | 13.8% (inactive) |
| CCOC(=O)c1sc(/N=C/Nc2nc(C)c(C(=O)OCC)s2)nc1C | 7.2% (inactive) |
| CCOC(=O)Cc1c(C)nc2c(C#N)c(C)nn2c1C | 12.9% (inactive) |
| CCOc1ccc2nc(NCCNS(=O)(=O)c3ccccc3)c(C#N)cc2c1 | 24.6% (inactive) |
| Nc1nc2n(n1)C(c1ccco1)CC(c1ccc(Cl)c(Cl)c1)N2 (stereo not given) | 31% (inactive) |
| Cc1cccc(C(=O)N2CCCN(C(=O)c3cccc(C)c3)CC2)c1 | 90.5% (active) |
| Cc1ccc(S(=O)(=O)N2CCC(C(=O)N[C@@H](C)C(=O)NCc3ccccc3)CC2)cc1 | 6% (inactive) |
| N#C/C=C\Oc1ccc(Cl)cc1N | -2.6% (inactive) |
| O=C(Nc1nncs1)c1ccccc1NS(=O)(=O)c1cccs1 | 46.2% (inactive) |
| Cc1ccnc(N2CCCC(C(=O)Nc3cc(F)ccc3C)C2)n1 (stereo not given) | 99.2% (active) |
| Cc1cc(C(F)F)n2nc(C(=O)Nc3ccc(S(=O)(=O)NC45CC6CC(CC(C6)C4)C5)cc3)nc2n1 | 21.2% (inactive) |
| COc1cccc(N(CC(=O)Nc2cccc(N(C)S(C)(=O)=O)c2)S(C)(=O)=O)c1 | 35.8% (inactive) |
| O=C(Nc1cc(C(F)(F)F)ccc1Cl)c1cc2nc3c(c(C(F)(F)F)n2n1)CCCC3 | 7.6% (inactive) |
| CCc1ccc2nc3sc(C(=O)Nc4nnc(CC)s4)c(N)c3cc2c1 | 39.6% (inactive) |
| CCC(C)(NC(=O)c1ccccn1)C(=O)NC1CCCCC1 (stereo not given) | 17.6% (inactive) |
| O=C(Nc1ccc(Cl)cc1)c1ccsn1 | 25.4% (inactive) |
| COc1cccc(-c2nc(S(=O)(=O)c3ccccc3)c(N3CCOCC3)o2)c1 | 27.7% (inactive) |
| Cc1ccc(N2C(=O)S/C(=C/c3cn(C)c4ccccc34)C2=O)cc1 | -7.8% (inactive) |
| COc1cccc(C2/C(=C(/O)c3ccncc3)C(=O)C(=O)N2CCCN(C)C)c1 (stereo not given) | -12.6% (inactive) |
| CCC(c1nnnn1Cc1ccccc1)N(Cc1cc2cc(OC)ccc2[nH]c1=O)CC1CCCO1 (stereo not given) | 44.9% (inactive) |

| SMILES | inhibition |
| --- | --- |
| CNC(=O)n1ccc(C(=O)N2CCCCC2)n1 | -16.6% (inactive) |
| COCCOC(=O)c1sc(=S)n(CCOC)c1N | 47.6% (inactive) |
| O=C(NCCCCc1ccccc1)C1CC(c2ccc([N+](=O)[O-])cc2)=NO1 (stereo not given) | 9.5% (inactive) |
| CCNC(=O)c1sccc1-n1cccc1 | 16.3% (inactive) |
| COc1ccc(CCNC(=O)COC(=O)c2ccc[nH]c2=O)cc1 | -10.2% (inactive) |
| COc1ccccc1CNS(=O)(=O)c1ccc(C)cc1 | 92.5% (active) |
| CCC(C)NC(=O)c1c(N)n(/N=C/c2cccs2)c2nc3ccccc3nc12 (stereo not given) | 13.8% (inactive) |
| COc1ccc(C(=S)Nc2ccccc2)cc1 | 65.2% (active) |
| CCCCCCNC(=O)CSc1nccn1Cc1ccccc1 | 37.7% (inactive) |
| CCc1nnc(NC(=O)CSc2nnc(-c3ccncc3)n2Cc2ccccc2)s1 | 41.3% (inactive) |
| CCN1CCCC1CNc1ncnc2c1[nH]c1ccc(F)cc12 (stereo not given) | 14.6% (inactive) |
| CSc1nnc2c(n1)OC(c1cn(C)c3ccccc13)N(C(C)=O)c1ccccc1-2 (stereo not given) | 0.8% (inactive) |
| Cc1nc2ccc(NC(=O)N3CCC(c4ccccc4)C3)cc2nc1C (stereo not given) | 28.5% (inactive) |
| O=C(OCc1cn(-c2ccc(Cl)c(Cl)c2)nn1)c1ccccc1Cl | -4.8% (inactive) |
| O=C(CCCn1c(SCC(=O)c2ccc(F)cc2)nc2ccccc2c1=O)NCc1ccco1 | 70% (active) |
| O=C(Nc1ccccc1)N1CCN(Cc2ccccc2)CC1 | 76.7% (active) |
| O=C(CSc1nnc(Cc2ccccc2)n1-c1ccccc1)N1CCOCC1 | 8.2% (inactive) |
| CNS(=O)(=O)c1cnccc1N1CCN(c2cccc(C)c2)CC1 | 78.6% (active) |
| COc1ccc(CCNC(=O)c2ccc3c(c2)NC(=O)C(N2CCOCC2)S3)cc1OC (stereo not given) | 43.7% (inactive) |
| O=C1CSC2=NCN(c3ccccc3)CN12 | 3.1% (inactive) |
| O=C(CN1CCCCCC1)Nc1ccc(Br)cc1Br | 42.6% (inactive) |
| CCOC(=O)CSc1nnc(CNC(=O)Cc2ccccc2)n1-c1ccccc1OC | 8.2% (inactive) |
| O=C(CC1N=C2c3ccccc3N=C(SCc3ccccc3Cl)N2C1=O)NCc1ccco1 (stereo not given) | 37.8% (inactive) |
| O=C(CC(NS(=O)(=O)c1ccc(Cl)cc1)c1ccco1)NC1CCCC1 (stereo not given) | 62.5% (active) |
| Cc1ccc(C2=NN(C)c3nc4ccccc4n3C2)cc1 | 12.8% (inactive) |

| SMILES | inhibition |
| --- | --- |
| Fc1cnc(N2CCOCC2)nc1NCc1ccccc1 | 46.1% (inactive) |
| N#Cc1nc(N)nc(N(c2ccccc2)c2ccccc2)n1 | 10.4% (inactive) |
| CC1(C)NC(=O)N(CCOc2cccc(Oc3ccccc3)c2)C1=O | 42.5% (inactive) |
| Cc1cccc2cc(CN(Cc3cccs3)C(c3nnnn3C3CCCC3)C(C)C)c(=O)[nH]c12 (stereo not given) | 73.4% (active) |
| CCOC(=O)CSc1nnc(CNC(=O)c2ccco2)n1-c1ccc(F)cc1 | -4.9% (inactive) |
| COc1ccccc1NC(=O)c1ccc2nc(N3C(=O)CCC3=O)sc2c1 | 13.6% (inactive) |
| CCn1c(SCC(=O)Nc2cc(C)c(Cl)cc2OC)nnc1-c1ccco1 | 70.6% (active) |
| O=C(Nc1ccc(Oc2ccccc2)cc1)c1ccco1 | 59.9% (active) |
| CCC(C)(C)n1nnnc1C(c1ccccc1OC)N1CCSCC1 (stereo not given) | 11.4% (inactive) |
| Cc1nnc(NC2=NCCCCC2)o1 | -3.5% (inactive) |
| c1ccc(CCn2nnnc2CN2CCN(C3CCCC3)CC2)cc1 | -12% (inactive) |
| Oc1ccc(CNc2ccccc2O)cc1 | 22% (inactive) |
| C[C@@H](Nc1nc(-c2ccccc2)nc2c1oc1ccccc12)C(=O)O | 1.5% (inactive) |
| COc1ccccc1C1C2=C(COC2=O)Nc2cc3c(cc21)OCO3 (stereo not given) | 91.7% (active) |
| O=[N+]([O-])c1cccc(-c2nnc3c4ccccc4c4ccccc4n23)c1 | 5% (inactive) |
| CC(C)(CSc1nncn1/N=C/c1ccco1)NS(=O)(=O)c1ccc(Cl)cc1 | 53.3% (active) |
| CCC(c1nnnn1C1CCCC1)N1CCN(C(=O)c2ccco2)CC1 (stereo not given) | 61.3% (active) |
| COc1cc(C2C(C#N)=C(N)Oc3n[nH]c(-c4ccccn4)c32)cc(OC)c1OC (stereo not given) | 1.9% (inactive) |
| Cc1[nH][nH]c(=O)c1N=Nc1ccccc1 | 13.3% (inactive) |
| C[C@H](NC(=O)NCCc1ccccc1)C(=O)O | -17.1% (inactive) |
| CCOc1ccc(NC(=O)Nc2cc(C)on2)cc1 | 22.7% (inactive) |
| CCN(CC(=O)Nc1ccccc1OC)C(=O)Cn1cnc2ccccc2c1=O | 1.7% (inactive) |
| O=C(N/N=C\c1ccc(-c2ccc(Cl)c(Cl)c2)o1)C(=O)N1CCCC1 | 16.3% (inactive) |
| CCNC(=O)NC(=O)C(C)OC(=O)c1cc(S(=O)(=O)N2CCCCCC2)ccc1OC (stereo not given) | 66% (active) |
| CCCCNC(=O)CCn1c(=S)[nH]c2cc3c(cc2c1=O)OCO3 | 41.9% (inactive) |

| SMILES | inhibition |
| --- | --- |
| O=C1CCC(Cc2ccccc2)N1 (stereo not given) | 8.7% (inactive) |
| COc1ccc(C(=O)Nc2ccccc2C(=O)N/N=C/c2ccccc2OC)cc1 | -5.9% (inactive) |
| Cc1ccccc1CSc1nnc(-c2cccnc2)n1N | 28.5% (inactive) |
| O=C(O)CSC(NC(=O)c1cccnc1)(C(F)(F)F)C(F)(F)F | -13.3% (inactive) |
| COc1ccccc1NC(=O)C1=C(C)NC2=C(C(=O)CCC2)C1c1ccc(C)o1 (stereo not given) | 41.9% (inactive) |
| O=C(O)CCCCc1nc2ccccc2s1 | -6.9% (inactive) |
| CCC(=O)Nc1ccccc1N1CCN(S(C)(=O)=O)CC1 | 10.6% (inactive) |
| Cc1noc(C)c1CSc1nnc2ccc3ccccc3n12 | 23.4% (inactive) |
| Cc1c(C(=O)OCC(=O)N(CCC#N)c2ccccc2)oc2c1ccc1ccccc12 | 18.2% (inactive) |
| O=C(Nc1cccc(Cl)c1)OCc1ccccn1 | 27.1% (inactive) |
| COc1ccc(Cc2nnc(NC(=O)Cc3cccs3)s2)cc1 | 17.2% (inactive) |
| CCOCCn1c(C(C)C)nc2ccccc21 | 15.5% (inactive) |
| O=C(Nc1ccc(-n2ccnc2P(=O)(O)c2ccccc2)cc1)c1ccccc1Br | 96.9% (active) |
| Cc1ccc(C(=O)OCC(=O)NCc2ccc3c(c2)OCO3)s1 | 64% (active) |
| Cc1ccc(-c2noc(CSc3nnc(-c4ccncc4)n3-c3ccc(F)cc3)n2)cc1 | 58.3% (active) |
| Cc1cc(C(=O)Nc2ccccc2N2CCOCC2)c2ccccc2n1 | 29.8% (inactive) |
| Cc1cc2ncn(CCCCOc3ccccc3)c2cc1C | 40.1% (inactive) |
| CCCn1c(C(Cc2ccccc2)NC(=O)COC)nc2ccccc21 (stereo not given) | 90.2% (active) |
| CCOc1cc(-c2cc(-c3ccc(OC)cc3)nc(N)c2C#N)ccc1O | 19.9% (inactive) |
| Cc1ccc(S(=O)(=O)NCC(C)NS(C)(=O)=O)cc1 (stereo not given) | 16.9% (inactive) |
| O=C(CN1C(=O)CC(c2ccccc2)=Nc2ccccc21)NC1CCCCC1 | 52.2% (active) |
| Cc1ccc(-c2cnc(NC(=O)CCC(=O)N(C)Cc3ccccc3)n2C)cc1 | 1% (inactive) |
| O=C(NCc1ccc2c(c1)OCO2)C12CC3CC(CC(C3)C1)C2 | 26.4% (inactive) |
| CCOC(=O)CSc1ncc(-c2cccc(Cl)c2)cn1 | 11.1% (inactive) |
| CCCN(Cc1cc2cccc(C)c2[nH]c1=O)S(C)(=O)=O | 23% (inactive) |
